The list is not random: actives were taken first. Their share in the collection is about 4.7%.
D1 ag – agonists of human D1 dopamine receptor. HEK293 T-REx D1 cells, calcium flux, agonist mode. activation, % at 2 µM. 360,000 tested, 1% active. AID 504660; note: 0% is about no effect
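Inducible HEK293 T-REx D1 cells, force-coupled to calcium signalling, were plated at 4000 cells/well with tetracycline and held overnight at 30 C. After no-wash calcium dye loading, compound-evoked calcium rise over 180 s flagged agonists.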
TRHR ag – TRH receptor (human) agonism; P34981; TRHR cells, calcium flux fluo-8, FDSS agonist mode; activation, % at 2 µM; 360,000 tested, 0.18% active; note: 0% is about no effect
Target sequence (P34981 whole entry, looked up): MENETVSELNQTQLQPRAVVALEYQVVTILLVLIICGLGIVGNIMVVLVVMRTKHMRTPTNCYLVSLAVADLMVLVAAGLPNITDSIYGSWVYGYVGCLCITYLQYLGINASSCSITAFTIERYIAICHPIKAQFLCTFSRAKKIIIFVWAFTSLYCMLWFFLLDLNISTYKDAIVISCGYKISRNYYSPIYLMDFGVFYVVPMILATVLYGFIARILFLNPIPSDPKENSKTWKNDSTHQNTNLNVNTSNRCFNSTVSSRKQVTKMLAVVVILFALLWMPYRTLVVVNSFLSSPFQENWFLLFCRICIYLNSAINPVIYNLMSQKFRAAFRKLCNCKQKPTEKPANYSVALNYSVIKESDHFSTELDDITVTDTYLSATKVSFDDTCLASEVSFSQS
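Read-out: compound-evoked intracellular calcium rise in TRHR cells, fluo-8 dye, kinetic FDSS fluorescence at 1 s/cycle following a 10-cycle baseline. Cells cultured overnight before dye loading (30 min–1.5 h, RT).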
D1 potentiator – human D1 dopamine receptor positive modulation; AID 504651; P21728; 360,000 tested, 0.036% active; HEK293 TREx D1 cells, calcium flux, dopamine EC20 potentiation; potentiation, % at 10 µM; in the data active = potentiation above about 30%; note: 0% is about no effect
D1 antagonist – human D1 dopamine receptor antagonism; AID 504652; P21728; HEK293 TREx D1 cells, calcium flux, dopamine EC80; hits give low values; 360,000 tested, 3.2% active; activity change, negative = inhibition, % at 10 µM; in the data active = activity change below about -30%; note: % is set by controls: 0 for no effect and ±100 for the full control effect
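Calcium flux readout: force-coupled, inducible Hek293 Trex D1 line, cells induced overnight at 30 C with tetracycline, dye-loaded 30–90 min at RT. Antagonism scored against EC80 dopamine challenge given 180 s after compound.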
TRHR enhancer – allosterically enhances the human TRH receptor; P34981; TRHR cells, fluo-8 calcium fluorescence, EC20 TRH enhancement; enhancement, % at 2 µM; 360,000 tested, 0.66% active; in the data active = enhancement above about 30%; note: 0% is about no effect
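Enhancer read-out: after compound pinning and an initial kinetic agonist-mode read, an EC20 of TRH (10 nM final) was injected and fluo-8 calcium signal (Ex 480/Em 530) followed at 1 s/cycle for 100 cycles in TRHR-expressing cells.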
* hit, by the source's call; / = no result shown; ! = not active in a repeat. Cut-off read from the data, not from the text of the source, unless noted: active = activation above about 30%; inactive = the rest.

SMILES	D1 ag	TRHR ag	D1 potentiator	D1 antagonist	TRHR enhancer
Cc1ccc(N2CCN(C(=O)NC3CCCCC3)CC2)c(C)c1	20.9	1.1	-4.1	-6.0	-4.6
CCCOc1ccc(C(=O)NNC(=S)NC(=O)c2ccccc2)cc1	196.5*	37.6*	21.8	-10.8	2.1
CSCSC1=C(C#N)C(c2ccc(Cl)cc2)C(C(C)=O)=C(C)N1 (configuration not stated)	5.3	1.2	-13.2	-30.9*	-0.7
Cc1ccc(NC(=O)CSc2nc3c([nH]c4ccccc43)c(=O)n2C)cc1	-0.9	-0.2	-0.5	-33.4*	-1.3
COc1cccc(CNC(=O)CN2N=C(c3ccc(C)cc3)CCC2=O)c1	-0.2	-0.7	1.6	-7.8	-4.0
CSc1ccccc1OC1CCN(Cc2ccccc2)CC1	15.2	-0.2	-8.1	-87.9*	12.7
CCCn1c2ccccc2c2cnn(CC(=O)NCCCN(Cc3ccccc3)C(C)C)c(=O)c21	-0.8	-0.9	-0.3	5.7	15.6
S=C(NCCc1ccccc1)N/N=C/c1ccccc1Cl	4.5	0.1	5.0	-32.8*	15.5
CCC(OC(=O)c1ccco1)C(=O)NCc1ccc2c(c1)OCO2 (configuration not stated)	1.0	0.0	-6.7	-7.2	6.4
COc1ccc(Br)c(C(=O)Nc2cc3c(cc2N2CCOCC2)n(C)c(=O)n3C)c1	0.6	-0.8	0.6	7.6	1.4
Fc1ccc(F)c(Nc2c3c(nc4ccc(Cl)cc24)CCC3)c1	3.5	-1.1	-4.4	-7.2	43.3*
CCN(CC)C(=O)Oc1ccc2oc(=O)cc(-c3cc4cccc(OC)c4o3)c2c1	1.7	0.1	-1.8	5.1	-5.2
OCC1(CCc2ccccc2)CCN(Cc2cc(F)ccc2-n2cccn2)CC1	1.4	-0.3	-6.2	-31.5*	-8.2
CN1CCc2cccc3c2[C@H]1Cc1ccc(O)c(O)c1-3	42.6*!	3.0	-6.8	-90.4*	-7.4
Cc1ccc(OC(=O)CSc2nnc(CNC(=O)c3ccccc3)o2)cc1	-1.3	-0.1	-2.5	8.2	2.4
O=C(Nc1cccc(C(F)(F)F)c1)Nc1ccc2snnc2c1	36.9*	2.6	-3.0	-68.5*	6.0
Cc1ccc(NC2=CC(=O)C(=O)c3ccccc32)cc1	-0.8	-0.2	1.2	1.1	0.7
Cc1ccc(-c2nnc(SCC(=O)NC(C)(C)C)nc2-c2ccc(C)cc2)cc1	-0.5	-0.3	-1.1	5.1	-3.1
COc1ccccc1/C=C\C(=O)NCC(=O)N/N=C(/C)c1cccc([N+](=O)[O-])c1	-1.3	-0.2	-1.6	-64.9*	-0.9
CCN(CC)S(=O)(=O)c1ccc2c(c1)c(=O)c(C(=O)N1CCN(c3ccc(F)cc3)CC1)cn2C	2.8	-1.4	0.5	-3.3	1.3
CCOC(=O)c1ccc(NC(=O)CSc2nc(C)c(Cc3ccccc3)c(=O)[nH]2)cc1	7.7	-0.6	0.3	-30.1*	-5.7
CC(C(=O)NCCSCc1cccc(Cl)c1)N(c1ccccc1)S(C)(=O)=O (configuration not stated)	15.6	-0.4	-6.6	-32.2*!	-0.7
Cc1ccc(-n2c(CCc3ccccc3)n[nH]c2=S)cc1C	0.1	-0.4	-1.8	-2.5	30.6*
CC12CCC(=O)N1C(C(=O)NNC(=O)c1ccccc1Cl)CS2 (configuration not stated)	1.1	0.4	-6.0	-52.4*	4.4
Cn1c(N)c(C(=O)CSc2nnc(-c3c[nH]c4ccccc34)n2C2CC2)c(=O)[nH]c1=O	3.9	0.3	/	19.5	-2.0
SMILES	D1 ag	TRHR ag	D1 potentiator	D1 antagonist	TRHR enhancer
COc1ccc(NC(=O)CCCn2c(=O)c3sccc3n(Cc3ccccc3)c2=O)cc1	7.8	0.3	-12.6	-33.8*	-5.7
COc1cc(NC(=O)Cn2nnnc2-c2ccccc2F)cc(OC)c1OC	1.9	0.1	-2.0	1.7	-3.1
CC(C)(C)n1nc2c(c1NC(=O)C1CC(=O)N(c3ccc(Cl)cc3)C1)CS(=O)(=O)C2 (configuration not stated)	0.6	0.0	-2.8	-9.2	5.9
COc1ccc(Cl)cc1NC(=O)[C@@]1(CC(=O)O)CC(/C=C/c2ccccc2)=NO1	4.4	0.9	3.6	-34.7*	-4.9
CC1=C(C(=O)Nc2ccccc2)C(c2cccnc2)n2nc(SCc3ccccc3F)nc2N1 (configuration not stated)	11.1	-0.7	1.2	-2.7	-2.6
Cc1cccc(C)c1NC(=O)Cn1c(=O)n(Cc2ccco2)c(=O)c2ccc(C(=O)NC3CCCC3)cc21	-1.2	1.3	1.9	1.3	4.9
Fc1ccc(N2CCN(c3nc(CN4CCOCC4)nc4scc(-c5ccccc5)c34)CC2)cc1	4.5	-0.5	-2.4	-45.9*	-7.5
CC1CCN(C(=O)Cn2c(=O)n(CCCC(=O)NCc3ccco3)c(=O)c3sccc32)CC1	2.2	-0.8	-2.4	2.4	-7.8
COC(=O)Cc1ccc(NC(=S)N2CCN(c3cccc(O)c3)CC2)cc1	12.9	1.4	-17.0	-37.9*	-4.4
N=C(N=C(N)N)N1CCc2ccccc21	0.5	0.1	-6.7	-37.4*	1.9
Cc1cc(C)n2nc(CNC(=O)c3cccc(N(C)C)c3)nc2n1	-1.3	0.5	-2.0	7.7	-4.5
CCCN1C(=O)/C(=C/c2ccncc2)SC1=S	0.4	-0.6	-2.1	-4.5	-1.4
N#C/C(=C\c1ccc(O)cc1)c1nc2ccccc2o1	21.1	5.6	-2.5	-17.7	-3.3
Cc1ccc(C(=O)Nc2ccc(N3CCN(S(C)(=O)=O)CC3)cc2)cc1C	2.9	0.0	6.3	14.1	-4.0
CN(C(=O)CN1C(=O)NC(C)(c2cccc(Br)c2)C1=O)C1CCCCC1 (configuration not stated)	5.7	0.4	-3.4	-56.6*	-5.3
CCc1ccc(CNc2ncnc3onc(-c4ccc(Cl)cc4)c23)cc1	8.3	1.5	-2.4	13.1	1.2
CCOc1cccc2sc(N(CCCN(C)C)C(=O)c3ccc(S(=O)(=O)N(C)Cc4ccccc4)cc3)nc12	42.0*	1.1	3.6	-48.3*	0.8
Cc1ccc(NC(=O)[C@H](CSCc2ccccc2)N2Cc3ccccc3C2=O)cc1	3.7	0.3	-0.1	-34.1*	-3.3
CN1CCN(CCCNC(=O)c2cnn(-c3ccccc3)c2C2CCN(C(=O)OC(C)(C)C)CC2)CC1	0.4	-1.0	1.8	1.4	-5.8
Cc1ccc(NC(=O)C2CCN(S(=O)(=O)c3ccc4c(c3)NC(=O)C(C)S4)CC2)cc1C (configuration not stated)	7.3	0.1	7.4	-26.6	-2.8
Cc1ccc(NC(=O)CCCn2c(=O)c3cccn3c3cccnc32)c(Cl)c1	1.7	-0.3	0.4	5.5	10.1
NC(=O)CSCc1nc2ccccc2s1	4.1	1.5	-1.1	11.9	36.6*
COc1ccc(-n2ncc(S(=O)(=O)c3ccccc3)c2-c2ccc(Cl)cc2)cc1	9.6	-0.1	-4.2	-44.0*	1.4
CCCc1c(O)c2ccccc2[nH]c1=O	3.9	0.1	-1.6	6.9	0.3
Cc1nc2ccc([N+](=O)[O-])cc2c(=O)n1Cc1cccc(Br)c1	-3.6	0.6	-2.1	6.5	-17.8

Screening results deposited in PubChem BioAssay by National Center for Advancing Translational Sciences (NCATS).
